Reference: PubChem BioAssay (Tox21)
Records with an inconclusive call do not appear. The source made the active and inactive calls. Unless noted, calls follow the shape of the dose curve; as a rule, active = well fitted curve in the direction sought with a large enough effect in the repeat runs; inconclusive = weak or mixed curves; inactive = no such curve, though single readings can be large; an effect the other way counts as inactive or inconclusive.

Assays:
[1] = molecular target: Peroxisome proliferator-activated receptor delta (Homo sapiens) (UniProt Q03181); experiment: qHTS assay to identify small molecule agonists of the peroxisome proliferator-activated receptor delta (PPARd) signaling pathway (AID 743212; calls by dose curve)
In short: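 GeneBLAzer PPARd UAS-bla HEK293H cells (beta-lactamase reporter under UAS control), plated and rested 5 h at 37 C, then exposed to compounds in DMSO at 37 C; LiveBLAzer B/G FRET substrate added, 2 h room temperature, fluorescence read.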

[2] = molecular target: Peroxisome proliferator-activated receptor delta (Homo sapiens) (UniProt Q03181); experiment: qHTS assay to identify small molecule antagonists of the peroxisome proliferator-activated receptor delta (PPARd) signaling pathway (AID 743215; active = well fitted inhibition curve with a large enough effect in the signal ratio in the repeat runs, not every such curve was filed as active; the % refers to the signal ratio;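 also: cells stimulated with agonist L165041 at 300 nM final during compound exposure; series mostly up to about 62 µM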)
In short: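 PPARd UAS-bla HEK293H cells were pre-incubated 5 h at 37 C, then given test compounds in DMSO plus agonist L165041 (300 nM final). After 17 h at 37 C, beta-lactamase FRET substrate was added; fluorescence read after 2 h at room temperature.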

[3] = qHTS assay to identify small molecule agonists of the farnesoid-X-receptor (FXR) signaling pathway - cell viability counter screen (AID 743218); also: nearly all actives have a fitted effect of over 45% in size; also: potency is read from the fitted curve at half-maximal effect
In short: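 FXR-UAS-bla HEK 293T cells, plated 5 h at 37 C, were exposed to compounds for 16 h at 37 C. CellTiter-Glo was then added to the same wells as the bla readout; luminescence read after 30 min at room temperature.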

[4] = qHTS assay to identify small molecule antagonists of the farnesoid-X-receptor (FXR) signaling pathway - cell viability counter screen (AID 743221; active = well fitted cell-killing curve with a large enough effect in the repeat runs, not every such curve was filed as active; also: nearly all actives have a fitted effect of over 50% in size; also: potency is read from the fitted curve at half-maximal effect)
In short: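 FXR-UAS-bla HEK 293T cells were treated with test compounds plus chenodeoxycholic acid (50 uM final) for 16 h at 37 C. Cell viability in the same wells was then read as CellTiter-Glo luminescence after 30 min at room temperature.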

[5] = molecular target: Vitamin D3 receptor (Homo sapiens) (UniProt P11473); experiment: qHTS assay to identify small molecule agonists of the vitamin D receptor (VDR) signaling pathway (AID 743222; calls by dose curve)
In short: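 VDR-bla cells were plated 4 h at 37C/5% CO2, then exposed to compounds in DMSO for 16 h. After LiveBLAzer B/G FRET substrate addition and 2 h at room temperature, beta-lactamase reporter fluorescence was read.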

[6] = qHTS assay to identify small molecule agonists of the NFkB signaling pathway - cell viability counter screen (AID 1159515; calls by dose curve; also: nearly all actives have a fitted effect of over 55% in size; also: potency is read from the fitted curve at half-maximal effect)
In short: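 NFkB-bla ME-180 cells, 2,000/well, were plated overnight at 37 C, 5% CO2, then exposed to compounds in DMSO for 5 hr. After the bla FRET read, CellTiter-Glo was added to the same wells; luminescence was read after 30 min at room temperature.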

[7] = qHTS assay to identify small molecule agonists of the endoplasmic reticulum stress response signaling pathway - cell viability counter screen (AID 1159517; calls by dose curve; also: nearly all actives have a fitted effect of over 50% in size; also: potency is read from the fitted curve at half-maximal effect)
In short: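 Luminescence readout: CellTiter-Glo, 30 min RT, same wells as the ESRE-bla reporter read. HeLa ESRE-bla, 1,500 cells/well, o/n 37 C; cpd 5 hr 37 C/5% CO2.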

[8] = qHTS assay to identify small molecule antagonists of the retinoid-related orphan receptor gamma (ROR-gamma) signaling pathway - cell viability counter screen (AID 1159520); also: nearly all actives have a fitted effect of over 50% in size; also: potency is read from the fitted curve at half-maximal effect
In short: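 Tet-on ROR gamma CHO cells (1,000/well) were plated 4 hr, given compounds in DMSO for 2 hr at 37 C, then induced with 1 uM final doxycycline for 16 hr. Viability was read as ATP by CellTiter-Glo luminescence after 30 min.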

[9] = molecular target: Nuclear receptor ROR-gamma (Homo sapiens) (UniProt P51449); experiment: qHTS assay to identify small molecule antagonists of the retinoid-related orphan receptor gamma (ROR-gamma) signaling pathway (AID 1159521; also: nearly all actives have a fitted effect of over 50% in size; also: potency is read from the fitted curve at half-maximal effect)
In short: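 Tet-on RORγ CHO cells carrying a ROR response element–luciferase reporter were pretreated with compounds for 2 h, then induced with 1 uM (final) doxycycline hyclate for 16 h at 37 C. Antagonism was read as decreased ONE-Glo luminescence.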

[10] = qHTS assay to identify small molecule agonists of the AP-1 signaling pathway - cell viability counter screen (AID 1159525; calls by dose curve; also: nearly all actives have a fitted effect of over 55% in size; also: potency is read from the fitted curve at half-maximal effect)
In short: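 ME-180 AP-1-bla, 2500 cells/well, Opti-MEM + 0.5% dialyzed FBS; overnight 37 °C; cpd 15-pt titration, 5 h 37 °C; CellTiter-Glo 30 min RT; luminescence read; normalised to TOAB and DMSO controls.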

[11] = qHTS assay to identify small molecule agonists of the peroxisome proliferator-activated receptor delta (PPARd) signaling pathway - cell viability counter screen (AID 743211); also: nearly all actives have a fitted effect of over 55% in size; also: potency is read from the fitted curve at half-maximal effect
In short: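 PPARd-bla HEK293H cells (UAS-beta-lactamase reporter) were treated with compounds for 17 h at 37 C. Viability was then read in the same wells by CellTiter-Glo luminescence after 30 min at room temperature.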

[12] = qHTS assay to identify small molecule antagonists of the peroxisome proliferator-activated receptor delta (PPARd) signaling pathway - cell viability counter screen (AID 743213); also: nearly all actives have a fitted effect of over 50% in size; also: potency is read from the fitted curve at half-maximal effect
In short: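 HEK293H PPARd UAS-bla cells, 5 h pre-incubation, compound + L165041 300 nM final, 17 h 37 C; B/G FRET substrate 2 h RT; then CellTiter-Glo 30 min RT, luminescence.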

[13] = qHTS assay to identify small molecule agonists of the vitamin D receptor (VDR) signaling pathway - cell viability counter screen (AID 743224); also: nearly all actives have a fitted effect of over 50% in size; also: potency is read from the fitted curve at half-maximal effect
In short: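 VDR-bla cells were preincubated 4 h at 37C/5% CO2, then exposed to compounds for 16 h. After the 2 h room-temperature bla FRET read, CellTiter-Glo was added to the same wells and luminescence read after 30 min.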

[14] = qHTS assay to identify small molecule antagonists of the vitamin D receptor (VDR) signaling pathway - cell viability counter screen (AID 743225); also: nearly all actives have a fitted effect of over 50% in size; also: potency is read from the fitted curve at half-maximal effect
In short: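 VDR-bla HEK 293T cells, 4 h pre-incubation at 37C, then compound plus 1-alpha,25-dihydroxyvitamin D3 (3 nM final) for 16 h. After the beta-lactamase FRET read, CellTiter-Glo was added to the same wells; luminescence after 30 min at room temperature.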

[15] = molecular target: Bile acid receptor (Homo sapiens) (UniProt Q96RI1); experiment: qHTS assay to identify small molecule antagonists of the farnesoid-X-receptor (FXR) signaling pathway (AID 743217; active = well fitted inhibition curve with a large enough effect in the signal ratio in the repeat runs, not every such curve was filed as active; the % refers to the signal ratio; also: potency is read from the fitted curve at half-maximal effect)
In short: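 FXR-UAS-bla HEK 293T cells pre-incubated 5 h at 37 °C, then exposed to compounds with chenodeoxycholic acid (50 uM final) for 16 h at 37 °C. Beta-lactamase reporter read by LiveBLAzer B/G FRET substrate fluorescence after 2 h at room temperature.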

[16] = molecular target: Vitamin D3 receptor (Homo sapiens) (UniProt P11473); experiment: qHTS assay to identify small molecule antagonists of the vitamin D receptor (VDR) signaling pathway (AID 743223; active = well fitted inhibition curve with a large enough effect in the signal ratio in the repeat runs, not every such curve was filed as active; the % refers to the signal ratio; also: potency is read from the fitted curve at half-maximal effect)
In short: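 VDR-bla cells were plated, incubated 4 h at 37C, then given compound and 1alpha,25-dihydroxyvitamin D3 (3 nM final). After 16 h at 37C, LiveBLAzer B/G FRET substrate was added for 2 h at room temperature and fluorescence read.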

[17] = molecular target: Retinoic acid receptor RXR-alpha (Homo sapiens) (UniProt P19793); experiment: qHTS assay to identify small molecule agonists of the RXR signaling pathway (AID 1159527; calls by dose curve; also: nearly all actives have a fitted effect of over 35% in size)
In short: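 GeneBLAzer RXR-alpha-UAS-bla HEK 293T cells in medium with 2% charcoal-stripped FBS, pre-incubated 5 hr at 37 C, then exposed to compounds 16 hr. Beta-lactamase reporter read by FRET substrate, 2 hr room temperature, 460/530 nm emission.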

[18] = molecular target: Bile acid receptor (Homo sapiens) (UniProt Q96RI1); experiment: qHTS assay to identify small molecule agonists of the farnesoid-X-receptor (FXR) signaling pathway (AID 743220; active = well fitted activation curve with a large enough effect in the signal ratio in the repeat runs, not every such curve was filed as active; the % refers to the signal ratio)
In short: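 Beta-lactamase reporter under UAS control in GeneBLAzer FXR HEK 293T cells (5000/well) measured with LiveBLAzer FRET substrate after 2 h at room temperature. Compound exposure lasted 16 h at 37C.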

[19] = qHTS assay to identify small molecule agonists of the AP-1 signaling pathway (AID 1159526; calls by dose curve)

Measured: Potency

Peroxisome proliferator-activated receptor delta (Homo sapiens), sequence (Q03181 whole entry, looked up): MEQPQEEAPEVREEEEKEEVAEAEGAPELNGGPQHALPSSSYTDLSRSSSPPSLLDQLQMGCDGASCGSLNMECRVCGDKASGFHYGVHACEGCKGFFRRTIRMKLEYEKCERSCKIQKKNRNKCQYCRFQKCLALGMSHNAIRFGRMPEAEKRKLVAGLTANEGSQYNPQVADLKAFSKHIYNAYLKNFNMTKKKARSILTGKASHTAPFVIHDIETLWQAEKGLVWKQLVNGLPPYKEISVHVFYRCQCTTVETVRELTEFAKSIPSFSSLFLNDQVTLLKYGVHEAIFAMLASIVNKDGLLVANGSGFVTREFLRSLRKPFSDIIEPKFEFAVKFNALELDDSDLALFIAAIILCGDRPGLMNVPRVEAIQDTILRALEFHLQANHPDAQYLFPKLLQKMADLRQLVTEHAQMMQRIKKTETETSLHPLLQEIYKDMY
Bile acid receptor (Homo sapiens), sequence (Q96RI1 whole entry, looked up): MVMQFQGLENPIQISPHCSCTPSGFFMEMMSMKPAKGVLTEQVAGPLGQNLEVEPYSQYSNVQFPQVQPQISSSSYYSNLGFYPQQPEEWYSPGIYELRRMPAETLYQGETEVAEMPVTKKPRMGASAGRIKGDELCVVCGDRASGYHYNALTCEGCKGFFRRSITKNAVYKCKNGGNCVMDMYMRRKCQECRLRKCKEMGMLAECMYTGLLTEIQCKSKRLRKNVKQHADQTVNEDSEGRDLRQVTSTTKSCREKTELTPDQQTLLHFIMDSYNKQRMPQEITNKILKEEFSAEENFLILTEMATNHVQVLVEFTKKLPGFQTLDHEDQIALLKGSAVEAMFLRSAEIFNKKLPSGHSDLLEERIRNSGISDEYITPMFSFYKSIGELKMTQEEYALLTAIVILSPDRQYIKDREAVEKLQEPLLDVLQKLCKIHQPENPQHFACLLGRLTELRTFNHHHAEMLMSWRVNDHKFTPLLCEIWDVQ
Vitamin D3 receptor (Homo sapiens), sequence (P11473 whole entry, looked up): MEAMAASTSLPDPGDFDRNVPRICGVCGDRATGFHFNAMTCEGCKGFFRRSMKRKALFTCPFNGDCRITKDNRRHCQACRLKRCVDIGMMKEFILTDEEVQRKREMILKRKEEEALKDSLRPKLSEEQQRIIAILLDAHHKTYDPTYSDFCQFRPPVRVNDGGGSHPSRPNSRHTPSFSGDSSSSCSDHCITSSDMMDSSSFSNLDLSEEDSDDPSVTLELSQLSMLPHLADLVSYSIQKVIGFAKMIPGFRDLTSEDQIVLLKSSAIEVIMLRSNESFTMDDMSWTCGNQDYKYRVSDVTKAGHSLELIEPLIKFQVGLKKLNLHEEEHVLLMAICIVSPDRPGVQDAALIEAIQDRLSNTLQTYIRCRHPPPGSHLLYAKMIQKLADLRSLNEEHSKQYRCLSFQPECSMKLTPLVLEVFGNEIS
Retinoic acid receptor RXR-alpha (Homo sapiens), sequence (P19793 whole entry, looked up): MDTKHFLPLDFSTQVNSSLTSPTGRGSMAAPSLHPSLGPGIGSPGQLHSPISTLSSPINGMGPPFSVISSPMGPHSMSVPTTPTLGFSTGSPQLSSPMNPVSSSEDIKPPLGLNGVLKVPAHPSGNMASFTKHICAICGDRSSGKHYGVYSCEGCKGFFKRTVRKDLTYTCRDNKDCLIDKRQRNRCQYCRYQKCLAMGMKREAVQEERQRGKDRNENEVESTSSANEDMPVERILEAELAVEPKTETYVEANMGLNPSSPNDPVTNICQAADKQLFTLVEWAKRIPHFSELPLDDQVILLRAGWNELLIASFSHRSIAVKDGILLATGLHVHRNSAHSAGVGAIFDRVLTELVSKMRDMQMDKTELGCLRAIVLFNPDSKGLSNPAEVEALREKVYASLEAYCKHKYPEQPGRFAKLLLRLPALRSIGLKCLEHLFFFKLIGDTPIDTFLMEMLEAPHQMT

CNCc1cc(F)ccc1Oc1ccc(Cl)c(Cl)c1
active: [3] 49 µM | [9] 34.4 µM
inactive: [1] | [2] | [4] | [5] | [6] | [7] | [8] | [10]

CCCN(CCC)c1c([N+](=O)[O-])cc(C(F)(F)F)c(N)c1[N+](=O)[O-]
active: [11] 19.4 µM | [12] 30.8 µM | [3] 38.8 µM | [13] 13.8 µM | [14] 21.8 µM | [6] 24.5 µM | [7] 43.5 µM | [8] 30.5 µM | [9] 21.6 µM | [10] 13.8 µM

CCOC(=O)O[C@]1(C(=O)OCCl)CC[C@H]2[C@@H]3CCC4=CC(=O)C=C[C@]4(C)[C@H]3[C@@H](O)C[C@@]21C
not listed: [1] | [2] | [5] | [18] | [19]
inactive: all other assays above

COCCCC/C(=N\OCCN)c1ccc(C(F)(F)F)cc1
active: [11] 23.7 µM
not listed: [3] | [4] | [16] | [17] | [19]
inactive: all other assays above

Oc1cc2ccccc2c2ccccc12
active: [11] 6.92 µM | [12] 5.49 µM | [3] 11 µM | [13] 2.45 µM | [14] 4.36 µM | [6] 4.9 µM | [7] 11 µM | [8] 17.2 µM | [9] 12.2 µM | [10] 11 µM

COC(=O)C1=C(C)NC(C)=C(C(=O)OCCc2ccc(N3CCN(C(c4ccccc4)c4ccccc4)CC3)cc2)C1c1cccc([N+](=O)[O-])c1 (stereo not drawn)
not listed: [4] | [15] | [16] | [17] | [18] | [19]
inactive: all other assays above

CCCCCCCCCCCCc1ccc(O)cc1
active: [11] 24.5 µM | [12] 24.5 µM | [3] 34.7 µM | [4] 43.6 µM | [16] 13.8 µM | [13] 12.3 µM | [14] 17.4 µM | [6] 24.5 µM | [7] 21.9 µM | [8] 30.6 µM | [9] 24.3 µM | [10] 17.4 µM

COc1ccc(C(=O)/C(Br)=C\C(=O)O)cc1
inactive: [11] | [12] | [3] | [4] | [6] | [7] | [9] | [10]
active: [8] 48.6 µM

CCCCCCCCCCCC[N+](C)(C)CCCCCCCCCCCC
active: [11] 17.4 µM | [12] 13.8 µM | [15] 49 µM | [3] 27.5 µM | [14] 24.5 µM | [6] 21.9 µM | [7] 43.6 µM | [8] 27.3 µM | [9] 19.3 µM | [10] 30.9 µM

CCOC(=O)O[C@H](C)OC(=O)c1ccc2c(c1)cc(C(=O)NC1CCN(C(C)C)CC1)n2Cc1cc(-c2ccc(Cl)s2)on1
active: [11] 8.14 µM | [12] 18.2 µM | [3] 16.2 µM | [4] 45.8 µM | [16] 16.2 µM | [13] 14.5 µM | [6] 45.8 µM | [7] 45.8 µM | [8] 11.4 µM | [9] 4.54 µM | [10] 16.2 µM

CCCCCCCCCCCCCC[P+](CCCC)(CCCC)CCCC (tested in a mixture with another compound)
active: [3] 17.5 µM | [4] 22 µM | [6] 22 µM | [7] 22 µM | [8] 15.4 µM | [9] 4.89 µM | [10] 12.4 µM
inactive: [11] | [1] | [2] | [5] | [16] | [13] | [14]

CC(C)c1ccc2c(c1)CC[C@H]1[C@](C)(CN)CCC[C@]21C
active: [11] 11 µM | [12] 21.9 µM | [3] 12.3 µM | [4] 54.9 µM | [16] 49 µM | [13] 17.4 µM | [14] 43.6 µM | [6] 19.5 µM | [7] 9.77 µM | [8] 30.6 µM | [9] 30.6 µM | [10] 54.9 µM

Cc1cccc(CN2CCN(C(c3ccccc3)c3ccc(Cl)cc3)CC2)c1 (stereo not drawn)
active: [11] 26.6 µM | [3] 29.8 µM
not listed: [5] | [13] | [14] | [15] | [16] | [17] | [18]
inactive: all other assays above

Cc1cc(O)c(C(C)(C)C)cc1Sc1cc(C(C)(C)C)c(O)cc1C
active: [11] 3.88 µM | [12] 3.46 µM | [3] 8.69 µM | [4] 9.75 µM | [14] 7.75 µM | [6] 17.3 µM | [7] 21.8 µM | [8] 8.62 µM | [9] 2.73 µM | [10] 12.3 µM

Clc1ccc(C(Cn2ccnc2)OCc2ccc(Sc3ccccc3)cc2)c(Cl)c1 (stereo not drawn)
active: [11] 29.8 µM | [13] 33.5 µM
not listed: [3] | [4] | [14] | [15] | [16] | [18] | [19]
inactive: all other assays above

CC(C)(C)CC(C)(C)c1ccc(O)c(Cc2ccc(Cl)cc2Cl)c1
active: [11] 26.6 µM | [12] 26.6 µM | [4] 33.5 µM | [13] 23.7 µM | [14] 15.1 µM | [6] 16.9 µM | [7] 21.3 µM | [8] 23.7 µM | [9] 18.8 µM | [10] 15.1 µM
